Assay outcomes as filed in PubChem.
D2 PAM-1 = positive allosteric modulators of human D2 dopamine receptor | 0.34% of 340,000 active | HEK293 T-REx D2, calcium flux, EC20 dopamine potentiation | P14416 | potentiation, % at 10 µM;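 active = potentiation over 3 SD above the plate norm, cut at about 30% in these data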; also: 0% is about no effect
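Potentiation of an EC20 dopamine calcium response is measured in a force-coupled, tetracycline-inducible Hek293 Trex D2 line. Compound-only kinetic reads over 180 s flag agonists before dopamine addition.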
D2 ag-1 = activates the human D2 dopamine receptor. DiscoveRx PathHunter D2 beta-arrestin, luminescence, 90 min; 100% = 57 uM dopamine signal. activation, % (concentration not given with the values). 0.084% of 360,000 active. AID 624465; in the data active = activation above about 40%; inconclusive = between about 15% and that limit
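DiscoveRx PathHunter D2 beta-arrestin cells (2,100/well) attached overnight, then compound-stimulated 90 min at 37 C in HBSS/10 mM HEPES/0.1% Tween-20 buffer; beta-galactosidase complementation read by luminescence after 1 h at ambient temperature. Dopamine 57 uM final (EC100) as control.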
Anesthetic bind = candidate novel general anesthetic via apoferritin binding; P02791; apoferritin/1-aminoanthracene competitive binding, fluorescence; Potency, µM (titrated, usually from 77.5 µM), inactives show top-dose activity change, negative = displacement, actives largely listed as inhibitors; 0.074% of 350,000 active; AID 485281; active = well fitted inhibition curve with a large enough effect; inconclusive = small, poorly fitted or top-dose-only effect; inactive = no such curve, though single readings can be large or run the other way; also: potency is read from the fitted curve at half-maximal effect; % is scaled to controls: 0 for no effect and ±100 for the full control effect; nearly all actives have a fitted effect of over 20% in size
Target sequence (P02791 2-175 limits assumed): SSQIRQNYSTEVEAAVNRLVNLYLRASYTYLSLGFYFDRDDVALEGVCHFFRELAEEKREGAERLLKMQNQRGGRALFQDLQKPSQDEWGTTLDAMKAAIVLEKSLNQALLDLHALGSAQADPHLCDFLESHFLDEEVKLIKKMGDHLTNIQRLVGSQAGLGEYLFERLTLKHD
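Steps: apoferritin (10 uM) was premixed with half-saturated 1-AMA in PBS, compounds were pin-transferred, plates stood 10 min at room temperature, fluorescence was read at 380/535 nm, and curves were fitted with a Hill equation.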
D2 antagonist = antagonists of human D2 dopamine receptor. HEK293 TREx D2 cells, calcium flux, dopamine EC80. 2% of 340,000 active. P14416. inhibition, % at 10 µM; in the data active = inhibition above about 30%; inactive = below that, where a call was filed; also: 0% is about no effect
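Calcium mobilization kinetics were recorded at 1 s intervals in tetracycline-induced HEK293 T-REx D2 cells, first for 180 s after compound addition and then 180 s after EC80 dopamine.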
D2 ag-2 = D2 dopamine receptor (human) agonism; activation, % at 2 µM; AID 485358; HEK293 T-REx D2 cells, calcium flux agonist mode; P14416; 0.53% of 340,000 active;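 active = activation over 3 SD above normal in the single-dose calcium agonist read, cut at about 30% in these data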; also: 0% is about no effect
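Agonism is scored from calcium flux in a force-coupled, inducible HEK293 cell line expressing D2, read kinetically for 180 s after compound addition against dopamine controls.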
D2 PAM-2 = human D2 receptor positive allosteric modulation; P14416; DiscoveRx D2 beta-arrestin cells, luminescence, 90 min; 100% = 57 uM dopamine signal; potentiation, % (concentration not given with the values); 0.23% of 360,000 active; AID 624464; in the data active = potentiation above about 50%; inconclusive = mostly about 30% to 49%
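PathHunter D2 cells, attached overnight at 37 deg C, received compound in DMSO plus dopamine at EC20 (50 nM final) for 90 min at 37 deg C. Beta-arrestin recruitment was read as luminescence after 1 h with detection reagent at ambient temperature.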
Active calls of the source: *; ? = inconclusive; / = no result shown. Compounds with a hit are over-represented: about 2.5% of the library has one in this group of screens.

SMILES	D2 PAM-1	D2 ag-1	Anesthetic bind	D2 antagonist	D2 ag-2	D2 PAM-2
CCN1CCN(S(=O)(=O)c2ccc(Cl)c(C(=O)N(CC(C)C)C3CCS(=O)(=O)C3)c2)CC1 (configuration not stated)	/	-4.1	/	/	/	3.1
COc1ccc(Cl)cc1N(C(=O)c1ccco1)C(C(=O)NC1CCCC1)c1ccncc1 (configuration not stated)	6.7	-0.3	-7.7%	39.4*	0.4	-2.5
CCOc1cc(/C=N/NC(=O)c2nnn(-c3nonc3N)c2C)ccc1OCc1cccc(F)c1	55.0*	-1.9	-1.3%	-7.1	0.5	-4.6
Cc1onc(-c2c(F)cccc2Cl)c1C(=O)OCc1nnc(-c2ccccc2)o1	-7.8	3.9	/	11.4	-0.2	0.9
COc1ccc(CC2(CO)CCN(Cc3cnn(-c4ccccc4OC)c3)CC2)cc1	-15.6	-4.6	-13.4%	79.0*	0.7	-23.7
Cc1cccc(C)c1OCC(=O)OCC(=O)c1ccc2c(c1)NC(=O)CO2	-5.4	-1.4	?	30.2*	0.7	6.1
COc1ccc(NC(=O)C2CCN(C(=O)NCc3ccccc3)CC2)cc1	12.0	-0.9	-1.7%	16.6	-0.6	-9.7
Cc1onc(C(=O)N2CCN(c3ccccc3F)CC2)c1-c1ccccc1Cl	34.1*	-0.3	-8.1%	-6.6	-1.4	-33.5
CC(=O)c1cccc(CN2CCN(CC=C(C)C)C(CCO)C2)c1 (configuration not stated)	-19.4	-0.9	-3.8%	-8.0	0.8	-10.9
O=Cc1ccc2noc(-c3ccc(Cl)cc3)c2c1	/	?	-2.8%	/	/	79.7*
C#CCOCCOCCOCCNc1nc(N2CCOCC2)nc(N2CCN(C(=O)[C@H]([C@@H](C)O)n3cc(CCCCN)nn3)CC2)n1	3.5	-4.0	-11.8%	-24.0	-0.5	-56.2
Cc1ccc(C(=O)Nc2ccccc2)cc1S(=O)(=O)N1CCN(C)CC1	-2.7	2.2	-3.9%	35.1*	0.7	-2.3
CC(=O)NNC(=S)Nc1cc(S(=O)(=O)N(C)C)ccc1C	-3.4	-5.0	0.2%	16.1	-0.4	-34.3
Cn1nnnc1SCC(=O)Nc1ccc(Br)cc1Cl	43.7*	-2.2	-17.1%	6.6	-0.3	5.7
OC1CCN(Cc2ccc3ccccc3c2)CC1	-15.3	-1.6	-6.6%	45.6*	0.7	-13.9
Cc1ccc(S(=O)(=O)/N=C2/C=C(C3C(=O)CC(C)(C)CC3=O)C(=O)c3ccccc32)cc1	0.5	10.5	-19.7%	5.8	-0.4	110.1*
ONC(=Nc1ccc(Cl)cc1)c1ccc(Cl)cc1	9.3	-0.4	-6.5%	-3.4	0.3	1.1
COc1ccc(-c2coc3cc(OC(=O)N4CCOCC4)ccc3c2=O)cc1	17.8	1.0	3.1%	10.1	-1.2	-7.8
COc1ccc(C(=O)OCC(=O)NCc2ccco2)cc1OC	13.1	-0.6	-7.4%	0.2	0.2	19.8
NC(=S)NNC(=O)C12CC3CC(CC(C3)C1)C2	-13.2	-1.4	?	43.9*	62.2*	-3.5
O=C(NCCSCc1ccco1)Nc1cc(Cl)cc(Cl)c1	-12.9	-1.4	-5.0%	30.3*	1.9	-16.6
Cc1cc(NS(=O)(=O)c2ccccc2)cc(Cl)c1O	6.3	?	?	-4.7	0.5	88.1*
CCn1c2ccccc2c2cc(/C=N/NC(=O)c3ccccc3C)ccc21	-4.2	-6.3	-5.3%	36.2*	-0.8	-9.3
CC(=O)c1cccc(CN2CCN(Cc3ccc(C)cc3)C(CCO)C2)c1 (configuration not stated)	-27.3	-6.1	-10.0%	54.6*	0.5	-31.8
COc1ccc(C(=O)c2nccc3cc(OC)c(OC)cc23)cc1OC	15.0	?	/	-15.6	0.0	94.5*
